# Measured values taken from PubChem BioAssay (NCI).
# Compounds without any hit were thinned out: in the full panel of roughly 83,000, 20% have a hit.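 Cells were grown in 96-well plates and exposed to the test compound at a single concentration for 48 hours; results are reported as percent growth, with values below 10 considered active.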 Values without a mark were called inactive. The source made the active and inactive calls.
# Tested on: HL-60(TB) leukemia
# Experiment: NCI-60 one-dose screen, 48 h (100 = growth as untreated, 0 = no growth, -100 = all killed)
# Details: 10 µM unless noted
row,Structure (SMILES),growth
1,CCCCCCCCCCC(=O)CCCCCCCCCC,95.4%
2,OC(c1ccc(Cl)cc1)(c1ccc(Cl)cc1)C(O)(c1ccc(Cl)cc1)c1ccc(Cl)cc1,51.2%
3,C/C(=N\N=C1/SCC(=O)N1c1ccccc1)c1ccco1,99%
4,O=S(=O)(Nc1cccc2cc(OS(=O)(=O)c3ccccc3)ccc12)c1ccccc1,41.4%
5,CCc1c(Cl)nc(N)nc1Nc1ccc(C)c(C)c1,88.1%
6,COc1cc(-c2nn3c(/C=C4/C(=O)Nc5ccccc54)c(-c4ccc(C)cc4)nc3s2)cc(OC)c1OC,34.8%
7,O=C(NO)c1ccc(Cn2c(=O)n(CCc3ccc(O)cc3)c(=O)c3ccccc32)cc1,89.3%
8,COc1ccc(C(=O)/C=C/c2cc(-c3cc(OC)c(OC)c(OC)c3)n[nH]2)cc1OC,3.15% (active)
9,N#Cc1c(N)nc(-c2cc(F)cc(C(F)(F)F)c2)nc1-c1ccccc1F,92.8%
10,Cc1n[nH]c2ccc(Br)cc2c1=O,94.3%
11,O=c1[nH]nc(-c2ccccc2)c2sc(NC(=S)Nc3ccc(Cl)cc3)nc12,72.6%
12,COC(=O)C1C2CC3c4[nH]c5cc(OC)ccc5c4CCN3CC2CC(OC2CCCCO2)C1OC (configuration not stated),98.7%
13,CC(C)[C@@]12C[C@@H](OC(=O)COC(=O)c3ccccc3)[C@@](C)(O1)[C@@H]1CC[C@@H](C)[C@H]1[C@@H]2OC(=O)/C=C/c1ccccc1,94.5%
14,CCNCCCn1c2c(c3ccc([N+](=O)[O-])cc3c1=O)C(=O)c1cc(OC)cnc1-2,-36% (active)
15,C=C(CNCCO)[C@@H]1CC[C@]2(CO)CC[C@]3(C)[C@H](CC[C@@H]4[C@@]5(C)CCC(NCCO)C(C)(C)[C@@H]5CC[C@]43C)[C@@H]12 (some centres not stated),66.2%
16,C[C@]12CCc3nc(Nc4cccc(O)c4)sc3C1=CC[C@@H]1[C@@H]2CC[C@]2(C)/C(=N\NC(N)=S)CC[C@@H]12,10.9%
17,N#C/C(=C\c1cc(O)c(O)c(O)c1)C(N)=O,69.5%
18,COc1ccc(OC)c(/C=C/c2nc(SC)n(-c3ccc(Cl)cc3)n2)c1,65.7%
19,COc1ccc2c(c1)CC/C(=C\c1cncc(Br)c1)C2=O,100%

row,Structure (SMILES),growth
1,COc1ccccc1N1C(=N)S/C(=C\c2ccc(OCc3ccccc3F)cc2)C1=O,112%
2,COc1cc(NN=C(c2ccc(O)cc2)c2ccc(O)cc2)c([N+](=O)[O-])cc1[N+](=O)[O-],133%
3,COC(=O)c1cc2c(n1Cc1ccccc1)-c1oncc1CCC2,28.9%
4,CC(C)=CC(=O)N[C@@H]1CC2CCC3C(CC[C@@]4(C)C3CC[C@@H]4C(C)N(C)C)[C@@]2(C)C[C@@H]1O (some centres not stated),-63.8% (active)
5,O=C1/C(=C/c2ccccc2)CCC/C1=C\c1ccccc1,97.8%
6,CN(CCCCCCCCNc1ccnc2ccccc12)Cc1ccc(-c2ccc(-c3ccc(C#N)cc3)s2)cc1,-58.4% (active)
7,Nc1ccccc1NC(=O)CCCCCCC(=O)Nc1ccc2c(c1)/C(=C/c1ccc[nH]1)C(=O)N2,-10.2% (active)
8,CC(C)(C)c1ccc(S(=O)(=O)Oc2ccc(-c3sc4cc(OS(=O)(=O)c5ccc(C(C)(C)C)cc5)ccc4c3C(=O)c3ccc(OCCN4CCCCC4)cc3)cc2)cc1,95.3%
9,N#C/C(=C\c1ccc(-c2ccc(Cl)c(Cl)c2)o1)c1nc(-c2ccco2)cs1,103%
10,Cc1ccc(C2SCC(=O)N2Cc2ccccc2)cc1 (configuration not stated),96.1%
11,CN(C)c1ccc(/C=C/C(=O)c2ccccc2)cc1,66.7%
12,O=C(Nc1ncc(Cc2ccccc2Cl)s1)c1ccc2c(c1)OCCO2,-56.8% (active)
13,CC(=O)c1cccc(O)c1,100%
14,COc1ccc(/C=C/C(=O)c2ccc(Oc3ncnc4ccccc34)cc2)cc1OC,54.7%
15,O=C(CCC(=O)OC1CCCC1)OC1CCCC1,103%
16,Cc1ccc(-c2nc(-c3cn(C)c4ncccc34)cs2)cc1,16.2% [100 µM]
17,CCOc1nc(-c2ccccc2)cc2c(O)c(C(=O)N/N=C/c3ccc(OC)cc3)[nH]c(=O)c12,65.1%
18,Oc1[nH]c2cc(Cl)ccc2c1/C=c1/ccc2c(c1)N=C(c1cc(F)cc(F)c1)N=2,-9.98% (active)
